Rows were chosen to be rich in hits. Some 7.5% of all compounds tested hit in one or more screens of this group.
Rab9 prom act: activators of Rab9 promoter | Huh7 Rab9 promoter-luciferase reporter, luminescence, 24 h | Potency, µM (series often up to 9.22 µM), for the others: top-dose activation, negative = inhibition, actives largely listed as activators | actives 2.8% (n = 320,000) | AID 485297; further: % of control where 0% means no effect; nearly all actives have a fitted effect of over 60% in size
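Cell-based reporter: Huh7 stable for Rab9 promoter-driven luciferase, plated in reduced-serum medium with 10% FBS at 1500 cells/well, compound-treated 24 h at 37 °C, luminescence read after 10 min reagent.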
ELG1 genotox: genotoxicity induction in ELG1-luciferase HEK293T cells | Potency, µM (top dose mostly 46 µM), inactives show at the top dose activity change, positive = activation, usual class: activators | actives 1.3% (n = 330,000) | HEK293T ELG1-luciferase reporter, luminescence, 16 h; further: % of control where 0% means no effect; nearly all actives have a fitted effect of over 60% in size
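Quantitative HTS format in 1536-well plates. HEK293T ELG1-luciferase reporter cells receive test compound and are incubated 16 hr at 37 °C, 5% CO2; ONE-Glo added, 30 min room temperature, then luminescence read.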
NPC1 promoter act: activates the NPC1 promoter | Huh7 NPC1 promoter luciferase reporter, 24 h | actives 2.4% (n = 320,000) | Potency, µM (top dose mostly 9.22 µM), for the others: at the top dose activation, hits mostly activators; further: % of control where 0% means no effect; nearly all actives have a fitted effect of over 60% in size
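Luminescence from an NPC1 promoter-driven luciferase reporter in stably transfected Huh7 cells was measured after 24 h compound treatment at 37 °C, followed by 10 min ambient incubation with luciferase detection reagent.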
SMN2 splice up: enhancers of SMN2 splice variant expression. HEK293 SMN2-luciferase splicing reporter, luminescence, 30-36 h. Potency, µM (top dose mostly 46.1 µM), for inactives: at the highest dose activity change, positive = activation, usual class: activators. actives 2.8% (n = 210,000). AID 1458; further: % of control where 0% means no effect; nearly all actives have a fitted effect of over 55% in size
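HEK293 cells carry an SMN2 minigene-luciferase reporter in which exon 7 inclusion puts luciferase in frame. Cells were seeded at 2000 cells/well, attached for 10-12 hours, then exposed to compounds for 30-36 hours at 37C before ONE-Glo luminescence.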
FLuc counter: firefly luciferase modulation, counter-screen for miR-21 project; P08659; purified FLuc, Km substrates, luminescence inhibition; Potency, µM (top dose mostly 57.5 µM), for the others: at the top dose activity change, negative = inhibition, most hits filed as inhibitors; actives 6.9% (n = 360,000);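 further: plate controls were vehicle for no effect and reference inhibitor for full effect; nearly all actives have a fitted effect of over 55% in size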
Target sequence (P08659 whole entry, looked up): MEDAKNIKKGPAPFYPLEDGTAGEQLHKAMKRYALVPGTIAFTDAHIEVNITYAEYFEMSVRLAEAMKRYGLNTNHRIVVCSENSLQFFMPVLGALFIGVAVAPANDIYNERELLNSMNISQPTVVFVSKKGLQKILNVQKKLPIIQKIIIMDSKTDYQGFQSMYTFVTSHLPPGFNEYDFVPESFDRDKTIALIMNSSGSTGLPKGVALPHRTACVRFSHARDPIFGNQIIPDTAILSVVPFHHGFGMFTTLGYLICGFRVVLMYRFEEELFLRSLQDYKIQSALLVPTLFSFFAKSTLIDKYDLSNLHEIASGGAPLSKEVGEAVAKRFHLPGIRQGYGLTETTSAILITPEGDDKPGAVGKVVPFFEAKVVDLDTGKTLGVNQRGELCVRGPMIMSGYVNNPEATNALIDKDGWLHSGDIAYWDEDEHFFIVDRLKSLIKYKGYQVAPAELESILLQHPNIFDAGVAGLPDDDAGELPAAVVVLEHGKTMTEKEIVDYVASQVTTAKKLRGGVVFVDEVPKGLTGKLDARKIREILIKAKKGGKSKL
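Purified P. pyralis luciferase, 10 nM final, with Km-level 10 uM D-luciferin and 10 uM ATP in 50 mM Tris acetate pH 7.5, 10 mM Mg acetate, 0.01% Tween-20, 0.05% BSA; 6-point qHTS titration about 60 µM downward; luminescence read.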
Luc counter: counter-screen: inhibitors of Kinase-Glo firefly luciferase; Kinase-Glo luciferase, ATP luminescence, 8 min; Potency, µM (series often up to 38.3 µM), inactives show at the highest dose activity change, negative = inhibition, usual class: inhibitors; Q27757; actives 0.28% (n = 200,000); further: on the % scale 0 is the no-effect control and ±100 the full control effect; nearly all actives have a fitted effect of over 60% in size
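Light output from Kinase-Glo luciferase with luciferin and 10 uM ATP in 50 mM imidazole pH 7.2, KCl, MgCl2, Tween 20, BSA; compound pin-delivered, 8-min ambient incubation, then luminescence read.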
Active calls of the source: *; u = inconclusive; x = no result shown; [ ] = another dose, or the depositor's remark. The call rests on the fitted dose curve; in most records, active means well fitted curve in the direction sought with a large enough effect; inconclusive means small, poorly fitted or top-dose-only effect, or another doubt; inactive means no such curve, though single readings can be large; an effect the other way counts as inactive or inconclusive. Potency means the concentration at half of the fitted maximal effect.

SMILES	Rab9 prom act	ELG1 genotox	NPC1 promoter act	SMN2 splice up	FLuc counter	Luc counter
Cc1ncc([N+](=O)[O-])n1CC(=O)N/N=C/c1ccccc1F	-4.9%	-0.5%	0.3%	-28.8%	-1.7%	-1.3%
CCOc1ccc(C(=O)N/N=C/c2cccc3cccnc23)cc1	-20.1%	3.5%	-27.3%	-4.2%	6.75µM*	-5.3%
CCc1cc(=O)n2c([nH]c3ccccc32)c1C#N	-5.9%	15.1%	-1.0%	-62.0%	19µM*	5.0%
CCOc1ccc(N(C)c2ccc(/C=C3/SC(=S)NC3=O)cc2)cc1	-4.0%	-1.9%	-0.4%	x	u	x
COc1ccc(OCc2cc(C(=O)NC(C)c3csc(C)n3)no2)c(Cl)c1 (stereo not given)	4.47µM*	7.2%[9.26 µM]	u	x	13.5µM*	x
Cc1ccc(NS(=O)(=O)c2ccc(C)c(NC(=S)NCCN3CCOCC3)c2)c(C)c1	x	0.7%	x	x	x	x
Cn1c(=O)n(C)c2cc3[nH]cnc3cc21	11.9%	5.8%	-4.2%	x	0.3%	x
N#C/C(=C\c1ccc(N2CCCCC2)o1)C(N)=O	7.2%	7.5%	14.6%	x	u	-2.3%
CS/C(N)=N/N=C/c1ccc([N+](=O)[O-])cc1	u	u	2.82µM*	7.5%	21.3µM*	-5.1%
CCC(=O)Nc1cccc(C(=O)/C=C/c2cccs2)c1	u	11.9%	25.6%	-63.5%	12µM*	-2.7%
COc1cccc(NC(=O)c2ccc3nc(C)sc3c2)c1	1.12µM*	23.1µM*	1.58µM*	x	10.7µM*	x
CNC(=O)C1CCC(Cn2c(=O)c3sccc3n(CC(=O)NCc3cccc(OC)c3)c2=O)CC1 (stereo not given)	x	x	x	x	-7.1%	x
CCOC(=O)C1CCN(c2ncnc3c2oc2ccccc23)CC1	7.5%	-3.2%	-2.3%	-34.4%	-13.5%	-2.3%
N#Cc1ccccc1NC(=O)C(=O)NCCc1csc(-c2ccc(C(F)(F)F)cc2)n1	x	x	x	x	0.3%	x
C/C(=N\Nc1nc2ccccc2[nH]1)c1cc2ccccc2o1	u	u	16.2%	12.6µM*	2.39µM*	-24.4%
CCc1nc2oc3ccccc3c(=O)c2c(=O)n1-c1ccccc1	2.9%	13µM*	14.5%	11.2µM*	-1.0%	-1.9%
O=C1c2ccccc2C(=O)C1c1ccc(Br)cc1	10.2%[1.84 µM]	u	u	x	6.01µM*	x
COCCN(C(=O)c1ccco1)c1nnc(-c2ccc(F)cc2)s1	u	10.2%	27.8%	u	u	-0.9%
CC(=O)Nc1nc(-c2ccc(Cl)cc2)ns1	3.98µM*	16.6%	u	u	10.7µM*	1.9%
O=S(=O)(c1ccccc1)n1ccc(-c2cnc(-c3ccccc3)s2)n1	u	u	u	46.3%	15.1µM*	-7.1%
O=C(NNc1ncnc2ccccc12)c1cccc(Cl)c1	1.78µM*	u	u	x	2.69µM*	x
CCC(C)(NC(=O)c1ccc2c(c1)OCO2)C(=O)NC1CCCCC1 (stereo not given)	-2.4%	1.7%	-2.3%	-11.9%	-0.8%	1.0%
COc1cc(NC(=O)c2ccc(F)cc2)ccc1NC(=O)c1cc2ccccc2o1	0.4%	-9.9%	0.3%	x	3.1%	x
COc1ccccc1C(=O)Nc1nc(N)n(-c2ccccc2)n1	15.5%	1.5%	1.9%	-10.3%	12µM*	-3.1%
Cc1ccc(N(C)C(=O)Cn2cnc3onc(-c4ccc(F)cc4)c3c2=O)cc1C	x	x	x	x	-9.2%	x
SMILES	Rab9 prom act	ELG1 genotox	NPC1 promoter act	SMN2 splice up	FLuc counter	Luc counter
O=C(O)c1cc(-c2cc(C(=O)O)c3ccccc3n2)nc2ccccc12	-2.0%	-1.3%	0.1%	x	u	x
N#C/C(=C\c1ccc(N2CCOCC2)c([N+](=O)[O-])c1)c1nc2ccccc2[nH]1	-0.8%	-1.4%	18.3%	-7.1%	15.1µM*	1.3%
O=C(CSc1n[nH]c(=O)n1C1CC1)c1ccc2c(c1)OCCO2	u	15.2%	u	x	13.5µM*	x
CCC(=O)N1CCc2cc(S(=O)(=O)NC(C(=O)NCc3ccc(OC)cc3)C(C)C)ccc21 (stereo not given)	x	x	x	-1.6%	-4.8%	x
COc1ccc2oc(C(=O)Nc3ccccn3)c(C)c2c1	3.98µM*	u	u	x	0.601µM*	x
COc1c(Cl)cccc1-c1cn2ccc(C)cc2n1	0.562µM*	u	1.26µM*	x	0.675µM*	x
